Laboratory results published in PubChem BioAssay.
Some of the results follow. Activity calls are given as the source filed them.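 Rule for the calls: active = inhibition reaching about 45% at 4 µM in either replicate (limit read from the data); inactive = the rest.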

Assay: lowers stimulated NF-kB luciferase signal in Jurkat – cell-based, luminescence, single concentration, T-cell NF-kB inhibitor project, confirmation (AID 435020);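 note: plate controls were PMA/ionomycin stimulated DMSO wells for no effect and unstimulated DMSO wells for full effect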
Conditions: PMA/ionomycin-induced, 16 h, at 4 µM, hits give high values

inhibition, inactive:
COc1cc(N=Cc2c(O)[nH]c3ccccc23)cc(OC)c1OC -14%, COc1ccccc1NC1=NC(c2ccc(Cl)cc2)N=C(N)N1 (stereo not given) 18.7%, CCN(CC)c1ccc(/C=N/NC(=O)c2cnccn2)c(O)c1 -7.5%, COc1cc(SC)ccc1C(=O)NCCOc1ccccc1Cl -81.7%, Cc1ccc(-n2ncc3c2CC(C)(C)CC3NC(=O)Cc2c(C)noc2C)cc1 (stereo not given) -15.6%, O=C(COC(=O)c1ccc(F)cc1)NCC1COc2ccccc2O1 (stereo not given) 12.1%, Cc1ccc2nc(-c3ccc(NC(=O)CN(C)S(=O)(=O)c4ccccc4)cc3)sc2c1 -82.4%, O=C(CSC(=S)N1CCCCC1)c1c(F)cccc1F -113%, CCOc1ccc(NC(=O)c2ccc(NC(=O)COC(=O)c3ccc(NC(=O)CC#N)cc3)cc2)cc1 -36.5%, O=c1cc(-c2ccccc2)[nH]c2cc(F)ccc12 46%, CCOc1cccc(/C=C/c2ccc3ccccc3n2)c1OC(C)=O -131%, COc1ccc(-c2csc(Nc3ccccn3)n2)cc1 16.1%, COc1ccccc1NC(=O)C1=C(C)Nc2nc3ccccc3n2C1c1cccs1 (stereo not given) 42.7%, O=C(CCNC(=O)c1ccc(Br)cc1)Nc1cccc(S(=O)(=O)N2CCCCC2)c1 0.65%, COc1ccc(C)c(Cn2c(-c3nonc3N)nc3ccccc32)c1 44.8%, Cc1cc(N)n2nc(-c3ccc(C(C)(C)C)cc3)cc2n1 -164%, Cc1ccc(O)c(NC(=O)COc2cc(C)ccc2C)c1 0.55%, Cn1c(-c2ccc(F)cc2)cc2onc(-c3ccccc3Cl)c2c1=O -96.3%, CC(C)c1ccc(NC(=O)NC2CCCCC2)cc1 -175%, Cc1ccc2nc(-c3ccncc3)cc(C(=O)Nc3ccc(OC(F)F)cc3)c2c1 28.2%, Cc1ccccc1Nc1nc(N)nc(CSc2ccccc2)n1 -82.8%, C=CCn1c(SCc2c(C)noc2C)nc2sc3c(c2c1=O)CCC(C)C3 (stereo not given) 27.9%, COc1ccc(-n2ncc3c(N4CCc5ccccc54)ncnc32)cc1 -93.4%, Cc1ccc(NC(=O)c2csc3c2CCCC3)cc1 -157%, Cc1cccc(-n2c(C)cc(/C=N\NC(=O)c3cccs3)c2C)c1 6.7%, O=C(NCCC1CCCCN1S(=O)(=O)c1cccs1)C(=O)Nc1ccc(F)cc1F (stereo not given) -3.5%

inhibition, active:
CC[C@]1(O)CC2CN(CCc3c([nH]c4ccccc34)[C@@](C(=O)OC)(c3cc4c(cc3OC)N(C=O)[C@H]3[C@@](O)(C(=O)OC)[C@H](OC(C)=O)[C@]5(CC)C=CCN6CC[C@]43[C@@H]65)C2)C1 (stereo not given in full) 62.8%, CCOC(=O)c1ccc(NC(=O)Cn2cnc3cc(C)c(C)cc32)cc1 66.2%, CCCOC(=O)c1[nH]c2c(c1C)C(=O)CC(c1cccs1)C2 (stereo not given) 52.4%, CCOc1ccccc1NC(=O)Cn1nnc(C(=O)NCc2cccs2)c1N 51.6%, CSc1nc(N(C)NC(=O)c2cccc(C)c2)c2ccccc2n1 57.2%, COc1ccc(CS(=O)/C(Cl)=C(/Cl)C(=O)Nc2ccc(OC)nc2)cc1 (stereo not given) 95.7%, COc1ccc(NC(=O)/C(Cl)=C(/Cl)S(=O)Cc2ccc(C)cc2)cn1 (stereo not given) 100%, COc1ccccc1N1CCN(C(=O)c2cc(=O)c3cc(C)cc(C)c3o2)CC1 54%, Cc1cccc(NS(=O)(=O)c2ccc(-c3cnc(C4CC4)o3)cc2)c1 53.5%, Cc1cc(=O)oc2cc(OCC3CC(c4ccccc4Cl)=NO3)ccc12 (stereo not given) 54.6%, CC(=O)c1ccc(Oc2cc(C)nc(-n3nc(C)cc3C)n2)cc1 58.9%, Cn1nccc1C(=O)NC1CCCc2c1cnn2-c1ccccc1F (stereo not given) 68.1%, O=C(Nc1ccc(CSc2ccccc2)cc1)c1ccc(CN2CCOCC2)cc1 62.3%, O=C(NCC#CCSc1nnc(-c2cccc3ccccc23)o1)c1cccs1 62.8%
